Screening results from PubChem BioAssay.
Only some compounds are listed: those with a hit (about 6.6% of all), similar ones and a draw of the others.
HepG2 tox: HepG2 cytotoxicity, counter-screen for TGF-b inhibitors; 0.76% of 410,000 active; HepG2 CAGA-GFP viability, ATP luminescence, 18 h; Potency, µM (series often up to 46.1 µM), without a hit: top-dose activity change, negative = cytotoxicity, usual class: cytotoxic
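CellTiter-Glo luminescence gave cytotoxicity after 18 hours at 37 degrees C. The cells were HepG2 CAGA-GFP in 1% FBS DMEM, stimulated with 500 pg/mL TGF-beta after compound addition. %Activity was normalised to no-cell wells (complete cell-killing) and DMSO (no toxicity), and curves were fitted and classified.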
TGFb inhibitor: blocks TGF-b signaling | HepG2 CAGA-GFP TGF-b/SMAD3 reporter, GFP fluorescence, 18 h; TGF-beta stimulated, 500 pg/mL final | Potency, µM (highest dose often 46.1 µM), for inactives: at the highest dose activity, negative = inhibition, actives largely listed as inhibitors | 1.2% of 410,000 active; note: % is set by controls: 0 for no effect and ±100 for the full control effect; nearly all actives have a fitted effect of over 65% in size
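GFP signal (ex488/em500-530) from TGF-beta-stimulated HEPG2 CAGA-GFP cells, 500 pg/mL final, 18 h at 37 degrees C in DMEM plus 1% FBS, normalized to unstimulated and DMSO-stimulated controls.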
HT1080NT lethal: kills 2HG-producing HT-1080-NT fibrosarcoma cells; HT-1080-NT fibrosarcoma viability, CellTiter-Glo ATP luminescence, 48 h; Potency, µM (top dose mostly 46.1 µM), without a hit: top-dose activity, negative = less viability, most hits filed as cytotoxic; 1.6% of 360,000 active;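 note: NT is the 2HG producing partner of a matched IDH1 knockdown line; 0% = DMSO-treated cells and -100% = media-only wells without cells; nearly all actives have a fitted effect of over 55% in size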
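Luminescent CellTiter-Glo readout after 48 hours of compound exposure at 37 degrees C defined viability of HT-1080-NT cells. Activity was normalized to DMSO wells and cell-free media wells; concentration-response curves were fitted and assigned curve classes.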
KB-V1 cytotox: kills drug-selected multidrug resistant KB-V1 cells; KB-V1 MDR cells viability, CellTiter-Glo, 72 h; Potency, µM (highest dose often 46.1 µM), usual class: cytotoxic; 3.4% of 400,000 active; note: % is set by controls: 0 for no effect and ±100 for the full control effect; nearly all actives have a fitted effect of over 60% in size
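Readout: CellTiter-Glo luminescence, 10 min after addition. Cells: KB-V1 MDR subline, 72 h at 37 degrees C with compound. Analysis: corrected, normalized data fitted to concentration-effect curves.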
HT1080 IDH1KD tx: toxicity to HT-1080 IDH1 knockdown cells (counter line); HT-1080 IDH1 knockdown viability, ATP luminescence, 48 h; Potency, µM (series often up to 46.1 µM), inactives show at the highest dose activity, negative = toxicity, most hits filed as cytotoxic; 2% of 360,000 active; AID 686971;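 note: 0% = DMSO wells and -100% = cell-free medium wells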
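% activity derives from luminescence (CellTiter-Glo), normalised to DMSO and no-cell wells. HT-1080-IDH1KD cells, 750/well, had 48 h compound exposure at 37 °C.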
KB-3-1 cytotox: kills parental KB-3-1 adenocarcinoma cells | AID 1347075 | Potency, µM (titrated, usually from 46.1 µM), most hits filed as cytotoxic | 1.4% of 400,000 active | KB-3-1 viability, CellTiter-Glo ATP luminescence, 72 h; note: % is set by controls: 0 for no effect and ±100 for the full control effect; nearly all actives have a fitted effect of over 60% in size
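Parental KB-3-1 viability, qHTS format: 72 h compound exposure, 37 °C; CellTiter-Glo; media-only wells and DMSO plates as controls; concentration-effect fits on corrected data.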
* = called active by the depositor; i = inactive; u = inconclusive; x = no result shown; ! = not active in a repeat. Calls come from the whole dose curve; as a rule, active = well fitted curve in the direction sought with a large enough effect; inconclusive = small, poorly fitted or top-dose-only effect, or another doubt; inactive = no such curve, though single readings can be large; an effect the other way counts as inactive or inconclusive. Potency is the fitted concentration of half-maximal effect.

SMILES	HepG2 tox	TGFb inhibitor	HT1080NT lethal	KB-V1 cytotox	HT1080 IDH1KD tx	KB-3-1 cytotox
COC(=O)c1ccccc1NC(=O)C1CC(=O)N(c2ccc(C)c(C)c2)C1 (centres undefined)	-22%	-6%	19%	21µM*	0%	i
CC[C@H](C)[C@@H](CN[C@H](C)CNC)NCCC(c1ccccc1)c1ccccc1	22µM*	u	u	i	u	u
Clc1cccc(-c2nc3ccccn3c2Nc2ccc3c(c2)OCCO3)c1	-18%	u	x	i	x	i
C[n+]1c(-c2ccccc2)cc2c(=Cc3ccc([N+](=O)[O-])cc3)c3ccccc3n21	-27%	u	u	u	u	u
COc1ccc(-n2nnnc2-c2cccc(OC)c2)cc1	-3%	-22%	u	1.2µM*	1.6µM*	1µM*
CCOC(=O)C[C@H]1c2cc(C(F)(F)F)ccc2S(=O)(=O)N1Cc1ccccc1	-23%	14%	16%	10µM*!	1%	i
COc1ccc(CN2COc3ccc4c(-c5ccc(OC)cc5)cc(=O)oc4c3C2)cc1	-13%	29%	x	i	x	i
N=C(N)SCc1nc2ccccc2c(=O)n1-c1ccccc1Cl	-2%	-2%	19%	23µM*	11%	i
CCCCCNc1nc(NCCCO)c(C#N)c2c1CN(C)CC2	-4%	-2%	-12%	u	0%	i
Cc1cccc2sc(N(CCCN(C)C)C(=O)CCc3ccccc3)nc12	-110%	13µM*	-28%	16µM*	0%	u
O=C(c1cnc(N2CCN(c3ncccn3)CC2)c2ccccc12)N1CCN(c2ccccn2)CC1	-9%	-11%	-21%	21µM*	-16%	i
Cc1[nH]c2ccccc2c1C(O)c1ccncc1 (centres undefined)	-50%	0%	9%	i	-2%	i
CN(C)c1ccc(/C=C/c2c[n+](C)cc3ccccc23)cc1	-25%	13µM*	x	i	x	0.46µM*
CCOC(=O)c1ccc(-c2ccc(/C=C(\C#N)C(=O)NCC3CCCO3)o2)cc1 (centres undefined)	-7%	3%	-7%	16µM*	-2%	i
NC(=O)c1ccc(-c2ccc(Br)cc2)o1	-2%	-4%	28%	8.2µM*	16%	8.2µM*
CC(C)C(=O)N1CCN(c2ccccc2NC(=O)c2ccc([N+](=O)[O-])o2)CC1	-91%	u	-24%	u	u	i
O=C(NCc1ccc2c(c1)CCN2C(=O)c1ccccc1)c1ccc(Br)o1	0%	33%	x	i	x	i
NC1=NC2(CCC(c3ccccc3)CC2)n2c(nc3ccccc32)N1 (centres undefined)	-31%	u	21µM*	i	u	u
CCOC(=O)c1c(C)[nH]c(C)c1S(=O)(=O)N1CCN(c2cc(Cl)ccc2C)CC1	-91%	u	x	x	x	x
Nc1nc(CCl)nc(N(c2ccccc2)c2ccccc2)n1	-47%	u	u	16µM*	2.9µM*	u
CCc1ccc(C(=O)CSc2nnc(C3CC3)n2C2CC2)cc1	5%	11%	8%	12µM*	24%	i
Cn1c(=O)n(C)c2cc(N3CCOCC3)c(NC(=O)c3ccccc3Br)cc21	-1%	-3%	x	i	x	i
S=C(NC1CCCC1)N1CCN(c2ccccn2)CC1	-3%	1%	10%	21µM*	26%	i
CCCCn1c(SCC(=O)NC(C)CC)nc2ccc(N3CCOCC3)cc2c1=O (centres undefined)	4%	8%	6%	3.3µM*	3%	i
Cn1c(SCC(=O)N2CCOCC2)ncc(C(=O)Nc2ccc(F)cc2)c1=O	4%	1%	x	x	x	x
SMILES	HepG2 tox	TGFb inhibitor	HT1080NT lethal	KB-V1 cytotox	HT1080 IDH1KD tx	KB-3-1 cytotox
COc1ccccc1NC(=O)C(C)Sc1nnc2ccc3ccccc3n12 (centres undefined)	13%	7%	x	i	x	i
O=C(NCCCN1CCN(c2ccc(F)cc2)CC1)c1cnn(-c2ccc(F)cc2)c1-n1cccc1	-25%	u	x	18µM*	x	u
NC(c1csc(Nc2ccc(C(F)(F)F)cn2)n1)C1CCCCC1 (centres undefined)	-87%	u	u	u	18µM*	u
COc1ccc(N/N=C/c2c(C(=O)O)ccc3ccccc23)cc1	-28%	2.2µM*	u	u	u	u
COc1ccc(S(=O)(=O)N(CC(=O)Nc2ccc(Br)cc2)Cc2ccccc2)cc1	-20%	u	x	u	x	i
O=C1ON=C(c2ccc(Cl)cc2)/C1=C/c1ccc(O)cc1	-46%	u	u	21µM*	u	i
O=[N+]([O-])c1ccc(N2CCCCC2)cc1NCCOc1ccccc1	4%	-13%	19%	i	19%	i
CCN(CC)CCOc1ccc(/C(=C(\Cl)c2ccccc2)c2ccccc2)cc1	-103%	u	4.6µM*	i	15µM*	u
Cc1ccc(-c2nn(-c3ccc(F)cc3F)c3c2cnc2c(F)cccc23)cc1	-13%	-7%	x	i	x	i
CCN(CC)CCn1c(NC(=O)c2ccc(C)cc2)nc2ccccc21	-17%	-5%	u	u	-10%	u
CCOC(=O)c1c(C)nc2c(C)cccn12	-8%	19%	11%	i	6%	i
Cn1c(=O)c2c(nc(C3CC4C5CCC(C5)C4C3)n2C)n(C)c1=O (centres undefined)	6%	3%	5%	15µM*	7%	i
CC(=O)Oc1ccc2nonc2c1OC(C)=O	-3%	-13%	x	i	x	u
Cc1[nH]c(-c2ccc(F)cc2)cc1C(=O)N1CCN(c2ccccc2)CC1	-34%	u	-28%	i	-21%	i
CCOc1ccccc1CNC(=O)C(CC)n1nc(C)c2c(C)n(-c3ccccc3)nc2c1=O (centres undefined)	-10%	u	x	u	x	i
O=C(O)c1cccc(NC2=C(Cl)C(=O)c3ccccc3C2=O)c1	-86%	u	u	u	16µM*	u
CC[C@]1(c2ccccc2OC)ON(c2ccccc2C(F)(F)F)C1=O	16µM*	10µM*	-27%	u	u	23µM*
CC(C)N(C(=O)CSc1ncnc2sc(-c3ccccc3)cc12)C(C)C	-2%	-27%	0%	i	8%	i
